Measurements reported in PubChem BioAssay (NCATS).
Inconclusive results are not listed. The source made the active and inactive calls. Calls follow the shape of the dose curve; as a rule, active = well fitted cell-killing curve with a large enough effect; inconclusive = small, poorly fitted or top-dose-only effect; inactive = no such curve, though single readings can be large or run the other way. *1 amine or outer side, *2 acyl side, *3 side chain or, on linkers, in order; H or OH if unused. Where a SMILES comes first, the peptide text is derived from it. Bridges are numbered along the chain shown (N, C = ends). [ ]: non-standard residue; d: D form. The star is where a group is joined. ξ: configuration not given here. X10 = NC1=NCCC(C(N[*:1])C(=O)[*:2])N1; ΔAla(3-NHCONH2) = NC(=O)NC=C(N)C(=O)O; ξβ3hOrn = NCCCC(N)CC(=O)*; Dap = NC[CH](N)C(=O)O

Experiment: qHTS of pediatric cancer cell lines to identify multiple opportunities for drug repurposing: Primary screen for LAN-5 cells (AID 1347100)
Settings: LAN-5 neuroblastoma viability, CellTiter-Glo luminescence, 48 h; series mostly up to 46 µM; activity change, negative = cytotoxic: at the top concentration
Description: Drug repurposing or repositioning has been offered as a strategy for drug development in oncology programs. This approach has special potential for childhood cancers and other rare or orphan diseases, where the expected return on new drug development has been a disincentive to pharmaceuticals.
In this project we exploit the poly-pharmacology of drugs to discover new indications via phenotypic screening of a panel of 19 well-characterized cell lines derived from solid tumors seen in children and adolescents. The goal is to identify approved drugs with previously unrecognized anticancer properties that has the potential to reveal new mechanisms and biological processes involved in carcinogenesis or drug resistance. We employed a titration-based paradigm (quantitative high-throughput screening or qHTS), where all compounds were tested at multiple concentrations for their effect on cell viability. Concentration-response curves (CRCs) were derived directly from the primary screen, and both potency and efficacy values were used to identify compounds with robust bioactivity profiles. We screened the NIH Chemical Genomics Center (NCGC) Pharmaceutical Collection (NPC) and Mechanism Interrogation Plate (MIPE) small molecule collections of approved and investigational compounds against these cell lines; and measured metabolically active cells after 48 hours of compound treatment as a proxy for cell viability.
Assay Submitter: Nathalia J. Martinez, National Center for Advancing Translational Sciences, National Institutes of Health, Rockville, MD, USA; email: natalia.martinez@nih.gov
[1] Shen, M et al. Quantitative high-throughput phenotypic screening of pediatric cancer cell lines identifies multiple opportunities for drug repurposing. Oncotarget 2017 Dec 19;9(4):4758-4772. PMID 29435139.
The cells were obtained from University of North Carolina (UNC), Pediatric Preclinical Testing Program (PPT), and Coriell Institute (CI).
qHTS cell viability assay:
Cells were assayed in growth media at a density of 500-1,000 cells/well. Five microliters of cells were dispensed into 1,536-well, white, solid-bottom, TC-treated plates (Greiner Bio One) using a multidrop dispenser and incubated at 37 degrees C, 5% CO2, under a humidified atmosphere for 5 hours. Twenty-three nanoliters of compounds and controls (neutral control DMSO or positive control bortezomib at final concentration of 2.3 µM) were subsequently transferred by Kalypsys pintool. For primary screens, the MIPE collection was tested at 11-point dilutions (final concentrations range from 0.78 nM to 46 µM) and the NPC collection at 8-point dilutions (final concentrations range from 0.59 nM to 46 µM). Compounds tested in follow-up screens were assayed at 11-point dilutions. Cells were incubated for 48 hours, followed by addition of 3 µL of CellTiter-Glo (Promega). After a 15 min incubation at room temperature, samples were analyzed for luminescence intensity using a ViewLux High-throughput CCD imager equipped with clear filters.
Potency is read from the fitted curve at half-maximal effect.

SMILES | activity change, negative = cytotoxic | Potency
CC(C)=CCC/C(C)=C/CC/C(C)=C/CCC(=O)OC/C=C(\C)CCC=C(C)C | 21.1% (inactive) | 
CN1CCC(=C2c3ccccc3CCc3cccnc32)CC1 | 0.224% (inactive) | 
N#CSCC(=O)O | 20.1% (inactive) | 
CCN(CC)CC(=O)Oc1ccc(NC(C)=O)cc1 | 23.7% (inactive) | 
CC(C)(C)NCC(O)COc1ccccc1OCC1CCCO1 (stereo not given) | 16.2% (inactive) | 
N#CC1(c2ccc(F)cc2)CCC(=O)CC1 | -2.96% (inactive) | 
C/C(=C1\CCOC(=O)S1)N(C=O)Cc1cnc(C)nc1N | -13.1% (inactive) | 
CCOC(=O)[C@H](CCc1ccccc1)N[C@@H](C)C(=O)N(CC(=O)O)C1Cc2ccccc2C1 | -2.52% (inactive) | 
NCCCC(N)CC(=O)NCC1NC(=O)C(CO)NC(=O)C(N)CNC(=O)C(C2CCN=C(N)N2)NC(=O)C(=CNC(N)=O)NC1=O (stereo not drawn) (H-[Dap]S[Dap](ξβ3hOrn)[ΔAla(3-NHCONH2)][X10]; lactam 1-C; configuration not given here) | 6.67% [at 0.597 µM] (inactive) | 
Cc1cc(CCCOc2c(C)cc(-c3noc(C(F)(F)F)n3)cc2C)on1 | -12% (inactive) | 
OC1(c2ccccc2)CCNCC1 | -9.28% (inactive) | 
CCOc1ccc(NS(=O)(=O)c2ccc(N)cc2)nn1 | 1.7% (inactive) | 
CCOc1c(N2CCOCC2)cnn(C)c1=O | 7.58% (inactive) | 
CC(C)C(=O)Nc1cccc(C2CN3CCSC3=N2)c1 (stereo not given) | -4.88% (inactive) | 
COc1ccc2c(c1)CCCC2=O | 32.3% (inactive) | 
CNC(=O)c1cnn(-c2nc(N)c3ncn([C@@H]4O[C@H](CO)[C@@H](O)[C@H]4O)c3n2)c1 | 1.83% (inactive) | 
CCN1CCN(c2cc(-c3ccc(F)cc3)c3c(n2)CCCCCC3)CC1 | -8.52% [at 16.1 µM] (inactive) | 
O=C(O)CNC(=O)CNC(=O)CNC(=O)CSC(=O)c1ccccc1 | 4.44% (inactive) | 
CCOCCn1c(C2CCN(CCc3ccc(C(C)(C)C(=O)O)cc3)CC2)nc2ccccc21 | -6.73% (inactive) | 
O=C(CO)[C@@H](O)[C@H](O)[C@@H](O)CO | 10.3% (inactive) | 

SMILES | activity change, negative = cytotoxic | Potency
CC(C)OP(=O)(CP(=O)(OC(C)C)OC(C)C)OC(C)C | 5.27% (inactive) | 
O=C(O)C1CCC1 | 31.4% (inactive) | 
O=C(OCC1(COC(=O)c2cccnc2)CCCC(COC(=O)c2cccnc2)(COC(=O)c2cccnc2)C1O)c1cccnc1 | -0.837% (inactive) | 
Nc1ccc([N+](=O)[O-])c(C(F)(F)F)c1 | 2.44% (inactive) | 
CC(=O)N(CC(O)CO)c1c(I)c(C(=O)NCCO)c(I)c(C(=O)NCC(O)CO)c1I (stereo not given) | 17.5% (inactive) | 
CCN1CCCC1CN (stereo not given) | -0.291% (inactive) | 
O=C(O)[C@@H](O)[C@H](O)[C@H](O)[C@@H](O)C(=O)O | 1.14% (inactive) | 
O=C(O)CCCC[P+](c1ccccc1)(c1ccccc1)c1ccccc1 | 6.56% (inactive) | 
CCN(CC)CCOc1ccc(/C(=C(\Cl)c2ccccc2)c2ccccc2)cc1 |  | 18.8 µM (active)
COc1ccccc1OCC1CNC(=O)O1 (stereo not given) | 17.2% (inactive) | 
O=C(Oc1ccccc1)c1cccc(C(=O)Oc2ccccc2)c1 | -16.7% [at 92.7 µM] (inactive) | 
O=C1CCCc2c(O)cccc21 | -1.76% (inactive) | 
COC(=O)c1cc(S(N)(=O)=O)ccc1OC | 6.21% (inactive) | 
COc1ccc(OC(=O)N(CC(=O)O)Cc2ccc(OCCc3nc(-c4ccccc4)oc3C)cc2)cc1 | -7.29% (inactive) | 
CCOc1ncc(F)c(=O)[nH]1 | 14.5% (inactive) | 
O=C(O)c1[nH]n(-c2ccc(S(=O)(=O)O)cc2)c(=O)c1N=Nc1ccc(S(=O)(=O)O)cc1 | -3.27% (inactive) | 
CCC(CN)=C(c1ccccc1)c1ccccc1 | -8.74% (inactive) | 
CCN1C(=O)c2ccccc2C1Nc1ccc(OCCN2CCCCC2)cc1 (stereo not given) | 6.25% (inactive) | 
Nc1nnnn1-c1ccccc1 | 17.2% (inactive) | 
CN1[C@@H]2CC[C@H]1CC(NC(=O)n1c(=O)[nH]c3ccccc31)C2 (stereo not given in full) | 4.02% (inactive) | 
